Experimental findings from PubChem BioAssay (NCI) are described below.

A short description of the assay: NCI Yeast Anticancer Drug Screen. Data for the rad50EPP+ strain (AID 151).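 Also: 0% = growth of vehicle-treated control cultures.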 Particulars: S. cerevisiae rad50 mutant strain, stronger effect = higher value. As for the experimental part: Growth inhibition of yeast strains with defined genetic alterations is measured as a screen for potential anti-cancer activity. Selected strains with alterations in DNA damage repair or cell cycle control were exposed to compounds and growth inhibition was measured relative to vehicle treated controls. The strain used in this assay is rad50EPP+

This is part of a sample that, as a whole, favours compounds with a hit. Of some 79,000 tested, about 15% had one in any assay. Activity calls are given as the source filed them. Rule as the data show it: active = growth inhibition above about 70%; inactive = the rest.

On to `NNc1ccccc1Cl`, for which the growth inhibition runs as follows: (at 1.2 µM) 56% (inactive); (at 3.7 µM) 80% (active); (at 11.0 µM) 92% (active); (at 33.0 µM) 95% (active); (at 100.0 µM) 94% (active).

Turning to `O=C(/C=C(\c1ccccc1)N1CC1)c1ccccc1`, the growth inhibition is, setting by setting: (at 1.2 µM) 2% (inactive); (at 3.7 µM) 17% (inactive); (at 11.0 µM) 50% (inactive); (at 33.0 µM) 72% (active); (at 100.0 µM) 86% (active).

As to `CS(=O)(=O)OCCN(CCOS(C)(=O)=O)c1ccc(C=O)cc1`, the growth inhibition is 4% (inactive) (at 1.2 µM); 6% (inactive) (at 3.7 µM); 9% (inactive) (at 11.0 µM); 30% (inactive) (at 33.0 µM); 51% (inactive) (at 100.0 µM).

As for `Cc1ccc2c(c1N)C(=O)c1ccccc1C2=O`, the growth inhibition was 22% (inactive) (at 1.2 µM); 45% (inactive) (at 3.7 µM); 69% (inactive) (at 11.0 µM); 78% (active) (at 33.0 µM); 76% (active) (at 100.0 µM).

Consider `CC1CCCN(CCc2ccccc2)CC1` (stereo not given), for which the growth inhibition by setting is: (at 1.2 µM) 2% (inactive); (at 3.7 µM) 3% (inactive); (at 11.0 µM) 4% (inactive); (at 33.0 µM) 4% (inactive); (at 100.0 µM) 5% (inactive).

As for `OCC(O)C(O)CO` (stereo not given) (tested in a mixture with another compound), the growth inhibition is 1% (inactive) (at 1.2 µM); 2% (inactive) (at 3.7 µM); 6% (inactive) (at 11.0 µM); 9% (inactive) (at 33.0 µM); 10% (inactive) (at 100.0 µM).

Consider `CSC(=Nc1ccccc1)N(c1ccccc1)c1nc(=[N+](C)C)ss1`, for which the growth inhibition (at 1.2 µM) was -1% (inactive); the growth inhibition (at 3.7 µM) was -5% (inactive); the growth inhibition (at 11.0 µM) is 23% (inactive); the growth inhibition (at 33.0 µM) was 87% (active); the growth inhibition (at 100.0 µM) is 97% (active).

On to `CC(Cc1ccccc1)N(C)Cc1nc(C2CCC([N+](=O)[O-])O2)no1` (stereo not given), for which the growth inhibition runs as follows: (at 1.2 µM) 5% (inactive); (at 3.7 µM) 14% (inactive); (at 11.0 µM) 27% (inactive); (at 33.0 µM) 44% (inactive); (at 100.0 µM) 42% (inactive).
